USP30 block: inhibitors of human USP30 deubiquitinase; Ubiquitin carboxyl-terminal hydrolase 30 (Homo sapiens), Q70CQ3; purified USP30, Ub-rhodamine cleavage fluorescence; inhibition, % at 25 µM; 5.3% of 47,000 active; AID 1645860, 2021
USP17 inh: inhibitors of human USP17 deubiquitinase. 6.5% of 47,000 active. Ubiquitin carboxyl-terminal hydrolase 17-like protein 5 (Homo sapiens), A8MUK1. inhibition, % at 50 µM. purified USP17, Ub-rhodamine cleavage fluorescence, 3 h. AID 1645855, 2021
Target sequence (A8MUK1 whole entry, looked up): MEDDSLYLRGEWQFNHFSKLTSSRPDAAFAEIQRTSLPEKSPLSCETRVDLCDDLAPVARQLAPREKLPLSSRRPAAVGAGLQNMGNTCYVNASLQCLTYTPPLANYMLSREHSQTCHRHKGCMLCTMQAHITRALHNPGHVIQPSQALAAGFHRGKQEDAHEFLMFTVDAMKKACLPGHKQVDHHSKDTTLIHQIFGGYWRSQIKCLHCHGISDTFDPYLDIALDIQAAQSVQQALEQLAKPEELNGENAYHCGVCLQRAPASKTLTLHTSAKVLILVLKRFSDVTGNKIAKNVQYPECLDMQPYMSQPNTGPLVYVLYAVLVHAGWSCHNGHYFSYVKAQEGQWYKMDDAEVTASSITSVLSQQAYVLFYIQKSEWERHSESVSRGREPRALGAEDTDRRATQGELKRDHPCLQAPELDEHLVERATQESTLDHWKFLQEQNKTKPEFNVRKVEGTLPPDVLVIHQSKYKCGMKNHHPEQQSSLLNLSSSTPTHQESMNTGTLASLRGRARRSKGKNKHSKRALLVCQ
OTUD3 block: inhibitors of human OTUD3 deubiquitinase. purified OTUD3, Ub-rhodamine fluorescence, 2 h. OTU domain-containing protein 3 (Homo sapiens), Q5T2D3. inhibition, % at 25 µM. 0.7% of 47,000 active
USP10 inh: inhibitors of human USP10 deubiquitinase; Ubiquitin carboxyl-terminal hydrolase 10 (Homo sapiens), Q14694; purified USP10, Ub-rhodamine fluorescence, 60 min; inhibition, % at 20 µM; 1.1% of 47,000 active
USP8 block: inhibitors of human USP8 deubiquitinase | Ubiquitin carboxyl-terminal hydrolase 8 (Homo sapiens), P40818 | purified USP8, Ub-rhodamine cleavage fluorescence, 30 min | inhibition, % at 20 µM | 4.2% of 47,000 active
USP28 block: inhibitors of human USP28 deubiquitinase; Ubiquitin carboxyl-terminal hydrolase 28 (Homo sapiens), Q96RU2; purified USP28, Ub-rhodamine cleavage fluorescence, 30 min; inhibition, % at 25 µM; 3% of 47,000 active; AID 1645857, 2021
An asterisk follows results filed as active; i = inactive; x = no result shown. Most compounds without a hit are left out; they make up all but 13% or so of the library. Rule as the data show it: active = inhibition above about 30%; inactive = the rest.

SMILES	USP30 block	USP17 inh	OTUD3 block	USP10 inh	USP8 block	USP28 block
COc1ccc(C(=O)Nc2ccc(Cn3cncn3)cc2)cc1F	3	3	7	2	15	35*
COc1cccc(C(=O)NCc2[nH]nc3ccccc23)c1	27	57*	-8	2	84*	28
CC(=O)Nc1ccc2nc(NC(=O)c3cc(C)n(C)n3)sc2c1	4	-10	3	2	-42	-3
Cn1ncc2c(N3CCSCC3)nc(C(=O)NC3CCCC3)nc21	x	8	1	1	-1	x
CC(C)c1noc(CN2CCC3(CC2)CC3c2nnc(-c3cccc(F)c3)o2)n1 (centres undefined)	-64	-11	-15	-7	-12	-18
O=C(c1ccnn1-c1ccc2ccc(-c3ccncc3)cn12)N1CCCC1	i	-181	-212	-7	-324	-280
COc1ccc(OC)c(C(=O)C2C(C(C)=O)N3c4ccccc4C(C)=CC3C23C(=O)Nc2ccccc23)c1 (centres undefined)	x	-139	-1	-4	-14	x
COc1ccc2c(c1)c(=O)c(S(=O)(=O)c1ccc(F)cc1)cn2Cc1cccc(F)c1	25	16	1	39*	25	0
O=C(Nc1cccc(C(F)(F)F)c1)N1CCC(c2nc(-c3ccncc3)no2)CC1	0	-13	-15	-1	-5	-18
COc1cc(C2=NO[C@]3(C(=O)Nc4ccccc43)[C@H]2C(=O)c2ccccc2)ccc1OCC#N	-6	20	1	8	0	6
COc1ccc(NC(=O)Cc2ccccc2F)cc1S(=O)(=O)N1CCCCC1	8	x	2	0	3	10
O=C(O)c1cc(C2CCCCC2)nc2ccccc12	17	0	5	-2	15	0
COc1cc(N)c(Cl)cc1C(=O)OCC(=O)Nc1ccc(N2CCOCC2)cc1	5	38*	5	0	39*	3
COCCCNC(=O)COc1ccc(S(=O)(=O)NC(C)(C)C)cc1	1	3	0	3	2	-9
O=C(Cn1c(=O)n(-c2ccccc2)c(=O)c2ccc(C(=O)NCc3ccc4c(c3)OCO4)cc21)NCCC1=CCCCC1	56*	33*	58*	32*	75*	41*
O=C(c1ccc2occc2c1)N1CCC(S(=O)(=O)c2ccc(-c3ccc(OC(F)(F)F)cc3)cc2)CC1	-5	-3	-10	7	1	6
CN(C[C@H]1C[C@]2(C)[C@@H](CCCC[C@]2(C)O)N1C)C(=O)c1ccn[nH]1	4	0	0	-1	-5	3
Cn1cc(CN2CCc3nc(-c4ccccn4)[nH]c(=O)c3C2)cn1	-17	-40	2	-3	-111	-21
CC(C)COc1ccc(C(=O)Oc2ccc(-n3cnnn3)cc2)cc1	17	8	19	3	37*	5
COc1ccc(-c2nc(-c3nnn(-c4ccc(C)cc4)c3C)no2)cc1OC	22	17	12	-3	15	15
COc1ccccc1-c1cc2c(=O)n(Cc3nc(-c4ccccc4C)no3)ccn2n1	47*	-4	-18	4	-11	-2
COc1ccc(C2CC(=O)N(CC(=O)c3ccccc3)c3ccccc3S2(=O)=O)cc1OC (centres undefined)	16	1	7	-4	-71	2
Cc1cccc(-c2c(NC(=O)C3CCCCC3)n(C)c3ccccc3c2=O)c1	3	5	-1	7	9	-11
Clc1ccccc1Cn1ncc2c(NCc3cccnc3)ncnc21	-6	0	0	1	1	10
CCn1cc(C(=O)NCc2cccnc2)c(=O)c2cc(S(=O)(=O)N3CCCCC3)ccc21	24	0	2	-1	-13	5
SMILES	USP30 block	USP17 inh	OTUD3 block	USP10 inh	USP8 block	USP28 block
CC(=O)[C@H]1[C@H](c2ccc(C)cc2)C2(C(=O)c3ccccc3C2=O)C2C=Cc3cc(Cl)ccc3N21 (some centres undefined)	i	-129	-173	-9	-52	-214
O=S(=O)(c1ccccc1)c1nnn2c1nc(Nc1ccc(F)cc1)c1ccccc12	17	5	6	10	52*	0
Cc1ccccc1NC(=O)C(C)n1c(=O)cc(-c2ccccc2)c2c(C)nn(C)c21 (centres undefined)	26	74*	18	4	1	12
CN(C1CCCCC1)S(=O)(=O)N1CCCC(C(=O)NCc2cccc(Cl)c2)C1 (centres undefined)	42*	25	20	9	11	25
COc1ccc(Nc2nc(C(=O)NCc3ccccc3)cc3occc23)cc1	-12	57*	12	15	55*	24
O=C(NC1CCS(=O)(=O)C1)c1ccnc(Cc2ccc(F)cc2)c1 (centres undefined)	0	-13	-6	0	-4	-5
Cc1ccc(C)c(NC(=O)CCC(=O)OCC(=O)c2ccc(Cl)cc2)c1	19	6	5	4	14	3
O=C(Nc1cc(Cl)ccc1-n1cncn1)c1ccc(S(=O)(=O)N2CCCC2)cc1	66*	23	9	-1	-1	18
Cc1ccc(NCc2cc3c(-c4cccc(F)c4)nn(-c4ccccc4)c3[nH]c2=O)cc1C	-349	-88	-95	36*	37*	-77
O=C(COC(=O)C(c1ccccc1)c1ccccc1)NCc1ccccc1	34*	25	21	15	7	21
Cc1c(CCC(=O)N2CC[C@@]3(O)CCCC[C@H]3C2)c(=O)oc2cc(OCc3ccc(F)cc3F)ccc12	35*	x	12	2	22	15
Cc1cccc(CNC(=O)C2CCCN(S(=O)(=O)Cc3ccc(Cl)cc3)C2)c1 (centres undefined)	13	21	2	8	8	2
Cc1ccc(S(=O)(=O)N[C@@H](C(=O)N2CCC(C(=O)N[C@@H](Cc3ccccc3)C(=O)O)CC2)C(C)C)cc1	5	0	0	3	9	-2
Cc1ccc(CNC(=O)Cc2nnc(-c3ccccn3)o2)cc1C	-8	-2	0	0	-3	-2
CC1CCC2(CC1)CC(=O)c1ccc(OCC(=O)O)cc1O2 (centres undefined)	28	8	5	1	14	6
COc1ccccc1CC(=O)N[C@@H](C)c1nc2cc(-c3ccccc3F)ncn2n1	39*	-39	13	2	10	18
COc1ccc(NS(=O)(=O)c2ccc3c(c2)NC(=O)CO3)cc1OC	5	0	0	1	1	0
CCN(CC)c1nc(F)c2c(c1F)S(=O)(=O)CCN2Cc1cccnc1	8	58*	13	-6	90*	8
O=c1[nH]c(-c2cccnc2)nc2c1CCN(Cc1[nH]c3ccccc3c1Cl)C2	-18	21	-13	0	37*	-13
O=C(Cn1c(=O)n(Cc2ccc3c(c2)OCO3)c(=O)c2ccccc21)c1ccccc1	36*	23	9	0	36*	12
Cc1ccc(CNC(=O)Cn2c(=O)n(-c3ccccc3)c3ncccc32)cc1	-7	51*	4	4	33*	4
